According to the supplement of paper PMC6555819:

Assays:
Test in all cases: PBM binding z-score (relative to random genomic background probes); higher = stronger binding; sequences stand for … in GC…GCGATTGACAGCGTAGAATGAAGG
[1] = tested on: FXR:RXRa (NR concentration 270 nM, RXRa partner concentration 90 nM)
In short: (§1)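 Custom Agilent 4×180K protein-binding microarrays carried double-stranded probes, each with a 34-nt variable region. These regions held direct-repeat seeds, single-nucleotide variants, half-site ablations and random human genomic background sequences. Ligand-free nuclear receptor dimers were incubated on the arrays for 1 h, antibodies against each partner (one per run) detected binding, and scanned fluorescence was regression-normalized. Binding z-scores take the random background probes as reference.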

[2] = tested on: LXRa:RXRa (NR concentration 270 nM, RXRa partner concentration 90 nM)
In short: as §1

[3] = tested on: LXRa homodimer (NR concentration 270 nM)
In short: as §1

[4] = tested on: LXRb:RXRa (NR concentration 270 nM, RXRa partner concentration 90 nM)
In short: as §1

[5] = tested on: LXRb homodimer (NR concentration 270 nM)
In short: as §1

[6] = tested on: PPARa:RXRa (NR concentration 270 nM, RXRa partner concentration 90 nM)
In short: as §1

[7] = tested on: PPARg:RXRa (NR concentration 180 nM, RXRa partner concentration 90 nM)
In short: as §1

[8] = tested on: PPARg:RXRa 270nM:90nM, anti-RXR (NR concentration 270 nM, RXRa partner concentration 90 nM)
In short: as §1

[9] = tested on: PPARg:RXRa 30nM:10nM, anti-RXR (NR concentration 30 nM, RXRa partner concentration 10 nM)
In short: as §1

[10] = tested on: PPARg:RXRa 90nM:30nM, anti-RXR (NR concentration 90 nM, RXRa partner concentration 30 nM)
In short: as §1

[11] = tested on: PPARg:RXRa DBDmut IVT, anti-RXR (DBD mutation: RXRa K156A/R161A, NR concentration 270 nM, RXRa partner concentration 90 nM)
In short: as §1

[12] = tested on: PPARg:RXRa IVT, anti-PPARg (NR concentration 270 nM, RXRa partner concentration 90 nM)
In short: as §1

[13] = tested on: PPARg DBDmut:RXRa IVT, anti-PPARg (DBD mutation: PPARg1 K132A/R137A, NR concentration 270 nM, RXRa partner concentration 90 nM)
In short: as §1

[14] = tested on: PPARg DBDmut IVT, anti-PPARg (DBD mutation: PPARg1 K132A/R137A, NR concentration 270 nM)
In short: as §1

[15] = tested on: PPARg homodimer (NR concentration 180 nM)
In short: as §1

[16] = tested on: PXR:RXRa (NR concentration 270 nM, RXRa partner concentration 90 nM)
In short: as §1

[17] = tested on: PXR homodimer (NR concentration 270 nM)
In short: as §1

[18] = tested on: RARa:RXR (NR concentration 270 nM, RXRa partner concentration 90 nM)
In short: as §1

[19] = tested on: RARa homodimer (NR concentration 270 nM)
In short: as §1

[20] = tested on: RARb:RXRa (NR concentration 270 nM, RXRa partner concentration 90 nM)
In short: as §1

Sequence	PBM binding z-score [1]	PBM binding z-score [2]	PBM binding z-score [3]	PBM binding z-score [4]	PBM binding z-score [5]	PBM binding z-score [6]	PBM binding z-score [7]	PBM binding z-score [8]	PBM binding z-score [9]	PBM binding z-score [10]	PBM binding z-score [11]	PBM binding z-score [12]	PBM binding z-score [13]	PBM binding z-score [14]	PBM binding z-score [15]	PBM binding z-score [16]	PBM binding z-score [17]	PBM binding z-score [18]	PBM binding z-score [19]	PBM binding z-score [20]
CGAACTAGGTCATTGACAGGACAGCGAATAGTAA	4.04	2.83	0.577	1.84	-0.147	4.83	7.35	6.29	3.94	5.75	7.7	7.96	1.01	0.969	1.57	1.35	0.255	2.1	0.179	3.61
ATCGAAAGGTCGAGAGGTGAGTATACAGAAAGGC	4.46	3.02	-0.0292	2.63	0.274	4.33	3.42	3.44	1.69	2.47	-0.201	1.82	0.777	0.861	2.03	2.69	-0.031	3.73	0.105	3.88
AGAATGACGTTAAGATCAGGGAAACAGAATACAT	-0.19	-0.216	-0.265	-0.142	-0.294	-0.223	0.69	-0.0483	0.359	0.136	-0.994	-0.522	-0.562	0.191	-0.654	-0.527	0.305	-0.498	0.719	-0.268
CGTCCAAGGTCATAGGTCAGTGAAGAGATGACGG	7.34	5.78	1.65	4.74	1.02	6.22	7.76	7.27	5.12	7.07	3.46	4.78	0.896	-0.0935	3.35	5.48	1.01	6.98	1.13	5.36
GTACCAAGGTGAATAGGTCGGTGATGAGTAGGCG	0.606	0.247	-0.139	0.125	-0.619	1.64	1.24	1.29	0.291	0.711	1.48	2.82	-0.0174	0.489	0.98	0.296	0.0352	1.02	0.441	1.86
TCTAGTTGGTTAAAGGTCACACACTCGAAATGCG	5.51	5.54	4.45	5.47	2.22	6.63	9.55	8.64	8.96	9.31	3.15	5.25	1.74	2.83	4.61	5.24	1.86	6.06	4.25	4.77
AGTCAAAGTTCACTAGGAAACGTAAGATTCAGCT	5.38	5.47	2.41	2.89	0.822	4.1	5.8	6.01	2.93	5.11	0.0474	2.6	1.13	0.557	2.18	3.61	2.13	2.66	0.899	4.84
ATCGACAGGTCGTGAGGTGAGTATACAGAAAGGC	1.05	1.19	0.0757	0.943	0.0816	2.14	1.15	0.86	0.126	0.461	-0.42	0.86	-0.374	-0.491	0.776	0.904	0.267	1.86	0.537	1.88
CCGACTGGGGCATCAGGTTACCATAAGCCAGCCC	-0.188	0.277	-0.351	-0.136	-1.31	0.743	1.33	1.59	-0.0759	1.03	3.34	3.84	-0.621	-1.56	0.326	-0.505	-0.821	-0.109	-0.776	1.01
CCGACTAGGGCAAAGGTTACCATACTCAGTACGA	2.31	2.04	0.518	2.49	-0.304	6.31	11.2	8.96	9.02	9.62	5.49	6.42	0.866	0.896	2.04	2.23	-0.079	3.59	0.449	2.85
ATCGAAAGGTCGACGTGGTGAGTATACACCGTTT	4.21	3.3	0.0877	2.49	0.332	4.08	2.08	2.66	1.01	1.77	0.406	1.46	0.651	0.527	1.02	2.18	0.102	3.07	0.487	3.66
TGAATGAGGTTAAAGATCAGGGAACGTGGCGTCG	3.08	2.42	-0.304	1.71	0.375	4.63	5.54	6.57	4.6	6.57	2.04	3.27	0.612	0.495	1.15	1.99	0.0833	3.37	0.135	1.97
TAGCTTAGGTCAGATCGGGCCAGTATACGCTATA	2	1.41	-0.333	0.69	0.0114	1.96	0.531	0.891	0.0799	0.412	-0.166	0.996	0.561	-0.217	0.322	1.24	-0.17	1.68	-0.0696	3.54
AGAATGAGGTTAAGATCACGGAAACAGAATACAT	2.44	1.8	0.0665	1.91	0.115	3.74	2.6	2.66	1.17	2.11	3.1	2.73	1.28	0.711	1.19	1.28	0.346	2.31	0.826	2.24
AGTATTAGTTGACTTAGGGCAACCGATACGACGC	0.048	0.00134	0.42	0.0482	0.3	0.128	0.82	0.435	0.448	0.623	-0.0999	0.548	0.229	1.16	0.56	0.237	0.692	0.353	1	1.12
AGAACGAGGGCACGCTGTGTTGATAGCAGAGTAG	0.77	0.377	-0.602	0.159	-1.07	1.92	2.14	1.81	0.262	1.12	4.43	3.96	0.394	-0.216	-0.372	0.28	-0.446	0.799	-0.803	2.39
CAAACTAGGTCACAGAGGTCAAAGTACGTGCGTA	7.52	6.76	7.47	6.46	2.46	6.64	10.3	8.39	6.94	8.5	8.25	9.23	3.28	3.36	6.01	7.09	11.9	7.54	2.98	5.38
CCTAGTTGGTCAGGAGGTCACCCACCGGATATGA	3.56	3.31	1.59	3.13	0.503	4.04	2.76	3.87	1.01	2.98	0.575	3.28	-0.921	-0.185	3.43	4.07	1.23	4.11	1.53	3.61
ATATGTAGGTTAAGGGTCATTCATGTTGGTTCGC	5.05	4.86	3.12	4.48	1.33	6.66	11.6	9.59	9.79	10.5	7.75	8.04	2.47	1.44	3.15	4.77	1.38	5.63	2.15	3.6
TAGCCTAGGTCATTCGGGCCAGTATAGTGTCGGC	4.65	3.71	1.53	2.35	0.458	3.55	1.61	2.21	-0.0237	1.26	1.8	2.76	-0.115	-0.745	0.969	2.11	0.189	2.39	-0.428	3.74
AGTCAAAGTTCACTGGGTAACGTAAGATTCAGCT	5.3	5.02	3.18	2.98	0.65	4.78	7.5	6.72	3.78	6.4	2.75	4.82	1.38	0.335	2.63	4.4	3.47	3.63	1.43	4.81
CCTATTAGTCGACCATAAGGGCAACCGAAGCTCG	0.245	0.0274	-0.217	0.208	0.406	0.539	0.531	0.353	-0.22	0.358	0.311	-0.00504	0.93	-1.02	0.749	0.26	0.25	0.415	0.709	1.24
CCTTACAGGTCACTGACAGGTTATAGCATTTGGA	6.15	4.93	2.19	3.88	0.942	5.23	4.78	4.44	2.1	3.27	4.62	4.34	1.33	1.38	3.27	3.86	0.606	4.73	2.15	4.67
GCAAACAGGTGAAACGCAGGTAACTCAGGGTGGC	-0.182	-0.0525	-0.463	-0.425	-0.88	0.919	0.672	0.158	-0.786	-0.33	2.26	1.32	-0.68	-0.00566	-0.416	-0.255	-0.519	0.397	-0.686	0.596
TCAGACAGGTGAAAGTAACTCAGGTACGCAGTCG	0.453	0.738	-0.345	0.85	-0.276	1.32	0.821	2.21	4.08	2.92	2.49	1	0.398	0.588	0.14	0.584	0.498	0.768	0.295	0.907
TGTCGAAGTTCAAAGGTAACGTAAGTATCCACAC	4.25	4.02	1.18	3.18	0.108	4.72	4.47	5.23	2.95	4.34	-0.721	2.09	0.265	0.298	1.53	4.12	1.65	4.17	0.485	3.61
ATCTCTAGGTAAAAGTTCAATGAATCCCGAGGAT	1.81	2.65	2.7	2.03	1.14	4.88	8.83	8.49	8.81	9.69	2.16	4.28	1.95	1.61	2.08	3.09	2.8	2.86	1.09	2.64
AGTCAAAGTTCAGGACGAGGTAACGTATAGCACG	4.44	4.03	1.43	1.92	0.317	3.43	4.7	5.09	2.17	4.27	-0.0709	2.03	0.949	0.866	2.09	3.08	1.29	2.97	0.98	4.34
TCAGACAGGTGAGGGTAACTCAGGTACGCAGTCG	0.261	1.36	-0.144	0.561	-0.273	0.983	0.558	1.46	3.02	2.23	2.09	1.08	0.134	-0.531	0.237	0.408	-0.0185	0.722	-0.208	1.02
